Reference: ChEMBL document CHEMBL3988442, “University of Dundee, Small-Polar-MMV Screening Library” (2021)

These molecules were tested against AMP-activated protein kinase, AMPK (Homo sapiens) (UniProt P54646+O43741+P54619+Q9UGJ0+Q9Y478+Q13131+Q9UGI9) (assay: AMP-dependent Kinase enzyme assay. An in vitro enzyme assay that detects ADP turnover that is directly proportional to AMPK activity. This uses naive AMPK that is activated during the assay with MK-8722). Details: 30 µM.
Format: functional
Design: scale not given: direction of the effect not stated beside the values
`CC1CCN(CC(=O)N(C)CCc2noc(C3CC3)n2)C1=O` (centres undefined) was tested, and the Percent Effect was -1.6%.
`COCC(O)CNC(=O)c1cc(COc2ccc3c(c2)CCCC3)on1` (centres undefined) showed a Percent Effect of -0.134%.
`Cc1cc(NCCc2nc(C)c[nH]2)nc(-c2ccccc2O)n1` gave a Percent Effect of 17.8%.
`Cc1cc(C(=O)Nc2ccc(OCCN3CCN(C)CC3)cc2)[nH]n1` showed a Percent Effect of 14.7%.
Molecule `CSCCC(NC(N)=O)C(=O)NCc1cnn(-c2ccccc2)c1` (centres undefined) has a Percent Effect of -5.05%.
`CNC(=O)C1CN(C(=O)Cc2ccc(OC)cc2)Cc2cn(C)nc21` (centres undefined) gave a Percent Effect of -3.48%.
Molecule `CC(OCC1CC1)C(=O)Nc1cccc(C(=O)Nc2ccncc2)c1` (centres undefined) has a Percent Effect of 17.8%.
Work on `Fc1cc(CCNc2ccc3nccn3n2)c2c(c1)COCO2` yielded a Percent Effect of 17.6%.
`CCOc1ccc(C(=O)NC2CCN(c3ncccn3)CC2)cc1C` was tested, and the Percent Effect was 0.756%.
`Cc1ccc(N2CCCN(C(=O)CCCn3ccnc3C)CC2)nn1` gave a Percent Effect of -0.453%.
With `NC(=O)[C@@H]1Cc2ccccc2CN1CCC(=O)N1CCOCC1` the Percent Effect was -7.78%.
In the case of `CN(Cc1ccccc1)S(=O)(=O)N1C[C@@H](C(=O)O)[C@H](C2CC2)C1`, the Percent Effect was 3.92%.
For `CNc1ccc(C)cc1C(=O)N1CCCC2(CCNC2)C1` (centres undefined), the Percent Effect was 10.4%.
With `CC(c1nnc(-c2ccccc2)o1)N1CCC(Nc2ccccc2)CC1` (centres undefined) the Percent Effect was 4.64%.
`N#CCCN(C(=O)CCc1cscn1)c1ccc2c(c1)OCCO2` showed a Percent Effect of -3.58%.
With `Cc1nc(CN2CCc3ccc(S(N)(=O)=O)cc32)oc1C` the Percent Effect was -7.39%.
`O=c1[nH]c2ccc(S(=O)(=O)N(CCO)Cc3ccncc3)cc2[nH]1` showed a Percent Effect of 15.8%.
`CC(C)Oc1ncccc1CNC(=O)NC(C)c1cccs1` (centres undefined) was tested, and the Percent Effect was -3.91%.
`CCc1cc(=O)[nH]c(-c2ccc(NCCC(C)O)nc2)n1` (centres undefined) was tested, and the Percent Effect was -6.17%.
